# Laboratory results published in PubChem BioAssay AID651965 (National Center for Advancing Translational Sciences (NCATS), 2013).
# Screen size: about 340,000 compounds; about 6,400 (1.9%) were called active. Entries that show only a call come without a potency. Another 4% or so got no clear call; they are omitted. Calls follow the shape of the dose curve; as a rule, active = well fitted falling curve with a large enough effect; inconclusive = small, poorly fitted or top-dose-only effect; inactive = no such curve, though single readings can be large or run the other way. Many of the other results were omitted from the sample, so actives are more common in it than they were.
# Target: ATP-dependent Clp protease proteolytic subunit (Bacillus subtilis (strain 168)) (UniProt P80244)
# Assay: qHTS Assay for Activators of ClpP; also: the source files actives as falling curves though it sought activators and does not explain the sign; nearly all actives have a fitted effect of over 65% in size
# Conditions: purified B. subtilis ClpP, FRET peptide cleavage, 20 min; series mostly up to 57.5 µM
# Method in brief: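 FRET quenching reversal measured ClpP activation: 10 microg/mL B. subtilis ClpP at pH 8 with the FRET-FV decapeptide, read at 430 nm after 320 nm excitation. The 20-min minus 0-min signal was scaled between DMSO/no-enzyme wells and ADEP (5.8 microM final).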
# Potency is read from the fitted curve at half-maximal effect.
# Sequence of ATP-dependent Clp protease proteolytic subunit (Bacillus subtilis (strain 168)) (P80244 whole entry, looked up): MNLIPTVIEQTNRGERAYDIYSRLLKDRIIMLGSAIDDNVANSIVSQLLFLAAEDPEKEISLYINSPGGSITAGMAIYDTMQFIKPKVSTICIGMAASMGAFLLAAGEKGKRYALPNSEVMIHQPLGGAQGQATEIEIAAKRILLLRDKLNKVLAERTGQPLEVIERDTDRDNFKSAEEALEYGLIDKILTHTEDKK
row,Structure (SMILES),Potency
1,CN1C(=O)c2ccc(C(=O)Nc3ccc(Br)cn3)cc2C1=O,inactive
2,O=c1c2[nH]c3ccc(Cl)cc3c2ncn1Cc1ccccn1,inactive
3,CCOC(=O)[C@]12CCC=C1N(Cc1ccccc1)C(=O)[C@H](CC(=O)N1CCCC1)C2,inactive
4,COCCCn1cc(CN2CC(N(C)C)CS2(=O)=O)nn1 (stereo not drawn),inactive
5,CCn1c2ccccc2c2cc(NC(=O)COC(=O)c3cc(S(=O)(=O)N4CCCCC4)ccc3Cl)ccc21,10 µM (active)
6,CCCNC(=O)c1cc(C2CCCN(C(=O)c3ccc4c(c3)CCO4)C2)on1 (stereo not drawn),inactive
7,COCCNc1nc(NCc2ccc(NC(C)=O)cc2)c2sccc2n1,inactive
8,Cc1ccc(Sc2ccc(NC(=O)c3ccc(F)cc3)cc2C#N)cc1,inactive
9,CCOc1ccc(S(=O)(=O)NCCC(=O)NCC2CCCO2)cc1 (stereo not drawn),inactive
10,Cc1ccc(OCC(=O)Nn2cnc3ccccc32)cc1,inactive
11,COc1ccc(CCNC(=O)c2c(C)nn(-c3ccccc3)c2Cl)cc1,inactive
12,Cc1cc(C)c(C2C3=C(Nc4c2c(C)nn4-c2ccccn2)c2ccccc2C3=O)c(C)c1 (stereo not drawn),inactive
13,CCOC(=O)c1c(NC(=O)COc2cc(C)ccc2C(C)C)sc(C)c1C,inactive
14,Cc1ccc(S(=O)(=O)N2CCN(c3nc(-n4cnc5ccccc54)nc4ccccc34)CC2)cc1,inactive
15,O=C(Nc1ccc2c(c1)OCCO2)C1CCCC1,inactive
16,COC(=O)Cc1c(-c2[nH]c3ccccc3c2CC(=O)OC)[nH]c2ccccc12,28.2 µM (active)
17,C[C@H]1CN([C@@H](C)CO)C(=O)c2cc(C3=CCCCC3)cnc2O[C@@H]1CN(C)C(=O)Cc1ccccc1,inactive
18,Clc1cccc[n+]1CCCC[n+]1ccccc1Cl,inactive
19,C#CCN(C[C@@H]1[C@@H](OC(=O)NC2CC2)[C@@H](OC(=O)NC2CC2)Cn2c(=O)ccc(=O)n21)S(=O)(=O)c1ccc(C)cc1,inactive
20,NS(=O)(=O)c1ccc(NC(=O)COC(=O)c2ccco2)cc1,inactive
21,COc1ccc(CCNc2nc(-c3ccc(Cl)cc3)cc(C(F)(F)F)n2)cc1OC,inactive
22,COc1ccc(-c2nc3cc(C)ccn3c2NC2CCCCC2)cc1SC1CCCCC1,inactive
23,COc1cccc(S(=O)(=O)NCc2ccc(C(=O)NCc3ccccn3)cc2)c1,inactive
24,COC(=O)c1c(NC(=O)c2cccs2)sc2c1CCCC2,35.5 µM (active)
25,COc1ccc(CC(=O)Nc2c(C(N)=O)oc3ccccc23)cc1,inactive

row,Structure (SMILES),Potency
1,CN1CN(C)c2ccc([N+](=O)[O-])c3cccc1c23,15.8 µM (active)
2,CCc1ccc2[nH]c(=O)c(Cc3ccccc3)c(O)c2c1,inactive
3,CCOC(=O)c1ccc(COC(=O)c2cc(=O)[nH]c3ccccc23)o1,15.8 µM (active)
4,COC(=O)c1c(C)c(C)nc(N)c1C#N,8.91 µM (active)
5,Cc1ccccc1NC(=S)N(CCCN1CCOCC1)Cc1cccs1,28.2 µM (active)
6,CCCSc1nc(NCc2ccco2)c2c3c(sc2n1)COC(C)(CC)C3 (stereo not drawn),inactive
7,CC(C)(C)c1ccc(S(=O)(=O)NC(=O)C2(C)CCN2C(=O)CC2CC2)cc1 (stereo not drawn),inactive
8,CC(C)c1ccc(OCC(O)Cn2cnc3ccccc32)cc1 (stereo not drawn),28.2 µM (active)
9,N#CCCN(C(=O)COC(=O)c1ccc(S(=O)(=O)N2CCCCCC2)cc1)c1ccccc1,inactive
10,CC1(c2cccc(Br)c2)NC(=O)N(CC(=O)NCCC2=CCCCC2)C1=O (stereo not drawn),inactive
11,C=CCc1c(C)nc2cc(-c3ccccc3)[nH]n2c1=O,inactive
12,CCC(C(=O)NCc1cccnc1)n1nc(C)c2sc3ccccc3c2c1=O (stereo not drawn),inactive
13,O=C(c1ccc(Cl)cc1)n1cnc2ccccc21,inactive
14,COc1ccc(C(NC(=O)C2CCN(CCCc3ccccc3)CC2)c2cccs2)cc1 (stereo not drawn),inactive
15,Cc1ccc(S(=O)(=O)N[C@H]2CCC[C@@H]2O)cc1,inactive
16,CCN(CC)C(=O)C1=C(C)N(Cc2ccc(OC)cc2)C(=O)C(CC(=O)NCc2ccco2)C1 (stereo not drawn),inactive
17,CCCNC(=O)C1(C)CCCN(C(=O)c2oc3ccccc3c2C)C1 (stereo not drawn),inactive
18,COc1ccc2oc(=O)c(C(=O)N3CCN(c4ccccc4F)CC3)cc2c1,inactive
19,Cc1cc(Br)cn2c(Cc3ccsc3)c(-c3ccc(C#N)cc3)nc12,inactive
20,COc1cc2[nH]c(=O)n(Cc3ccc(C(=O)NC4CCN(Cc5ccccc5)CC4)cc3)c(=O)c2cc1OC,inactive
21,CC(C)N=C1CCCC1C(=S)SSC(=S)C1CCCC1=NC(C)C (stereo not drawn),inactive
22,CC1(C(=O)Nc2ccc3c(c2)OCCO3)CN(S(C)(=O)=O)CC(=O)N1Cc1cccc(F)c1 (stereo not drawn),inactive
23,COc1cc(C=C(OC(C)=O)c2ccc3c(c2)OCO3)cc(OC)c1OC,inactive
24,CC(C)CC1C(=O)N(Cc2cn(CC3CCCCC3)nn2)CCS(=O)(=O)N1Cc1ccc(-c2ccc(Cl)cc2)cc1 (stereo not drawn),inactive
25,COCCNC(=O)CSc1nc(N)c(NC(=O)c2ccco2)c(=O)[nH]1,inactive

row,Structure (SMILES),Potency
1,COc1ccc(NC(=O)CCCC2CCCCC2)c(OC)c1,inactive
2,CCCCCc1c(Cc2ccccc2)ncn1CCc1ccccc1OC,inactive
3,COc1cc2c(cc1NC(=O)CN1CCN(S(=O)(=O)c3ccc(F)cc3)CC1)oc1ccccc12,11.2 µM (active)
4,CCN(CCCNC(=O)c1cc2c(=O)n(CC)c3ccccc3c2s1)Cc1ccccc1,3.55 µM (active)
5,CCCCN1C(=O)C(CC(=O)NCc2cccs2)CC(C(=O)N2CCCCCC2)=C1C (stereo not drawn),inactive
6,COc1ccc2oc(=O)c(C(=O)NCc3ccccn3)cc2c1,10 µM (active)
7,O=c1cc(O)nc(SCc2ccccc2Cl)[nH]1,28.2 µM (active)
8,CCOC(=O)c1ccc(Nc2cc3ccccc3c(=O)[nH]2)cc1,inactive
9,CC1(C)Cc2ccccc2-c2c[nH]c(=O)n21,inactive
10,COc1ccc(-c2csc(Nc3cccc(C)n3)n2)cc1OC,inactive
11,CCOc1ccccc1NC(=O)Cn1nnc(C(=O)NCc2cccs2)c1N,inactive
12,CSc1ccccc1-c1nnc(NC(=O)c2ccc3c(c2)OCCO3)o1,inactive
13,O=C(C(=O)N1CCC(c2ccccc2)CC1)c1ccccc1,inactive
14,Clc1ccccc1SCc1nc2ccccc2[nH]1,inactive
15,CCc1nc(Nc2ccc3nccnc3c2)c2oc3ccccc3c2n1,28.2 µM (active)
16,COc1ccc(-c2cc(C(=O)NCCCN3CCCC3=O)c3ccccc3n2)cc1OC,inactive
17,COCCn1nnnc1C(c1ccccc1Cl)N1CCN(c2ccccc2OC)CC1 (stereo not drawn),inactive
18,CC(=O)Oc1ccc(NC(=O)CCC2CCCCC2)c(C(=O)O)c1,22.4 µM (active)
19,CC(=O)Nc1cccc(-c2ccnc3c2CC(C)(C(=O)NCc2ccccc2)O3)c1 (stereo not drawn),inactive
20,CCOC(=O)c1ccn(S(=O)(=O)c2ccc(C)cc2)c1-c1ccccc1,inactive
21,COc1ccc(CCNC(=O)c2ccc3c(c2)sc2nc(-c4ccc(C)cc4)cn23)cc1OC,3.16 µM (active)
22,Cc1noc(C)c1S(=O)(=O)N(C)C[C@H]1OCCCC[C@@H](C)Oc2ccc(NC(=O)CCCN(C)C)cc2C(=O)N([C@H](C)CO)C[C@@H]1C,inactive
23,CCOc1ccc(-c2nnc(-c3ccco3)o2)cc1,8.91 µM (active)
24,NCCCNC(=S)NCCCN(Cc1ccc(Cl)cc1)c1ccc(Br)cn1,inactive
25,Cc1ccc2[nH]c(=O)c(CN(CCCN(C)C)C(=O)Nc3cccc(Cl)c3)cc2c1,inactive

row,Structure (SMILES),Potency
1,CN(Cc1ccccc1)c1ccc(/C=C/c2ccnc3ccccc23)cc1,inactive
2,CN(N)c1nc(N2CCCC2)nc(N2CCCC2)n1,31.6 µM (active)
3,CSc1ncnc2c1ncn2CCCNCC1CCCCC1,inactive
4,FC(F)(F)COc1nc(N2CCCCC2)nc(N2CCNCC2)n1,inactive
5,CCC(C)N(c1ccc(/C=C/c2ccnc3ccccc23)cc1)C(C)CC (stereo not drawn),inactive
6,O=C(Nc1ccccc1)c1ccc(NC(=O)c2cccs2)cc1,inactive
7,CNc1cncc(-c2cccc(C(=O)N3CCOCC3)c2)n1,inactive
8,O=C(Nc1ccccc1-c1nnn(CC(=O)N2CCN(c3ccccc3)CC2)n1)c1cccs1,inactive
9,COc1cccc(CN2CCC(C(=O)NC(c3ccc4c(c3)OCO4)c3ccccn3)CC2)c1 (stereo not drawn),inactive
10,COc1ccc(CC(=O)Nc2ccc(-c3nnc(-c4ccccc4)o3)cc2)cc1,7.08 µM (active)
11,CN(C)c1cccc2ccccc12,inactive
12,Cc1ccc2c(c1)c1ncnc(N3CCc4ccccc4C3)c1n2C,31.6 µM (active)
13,CC(C)c1ccc(OCC(O)CN2CCN(c3ccccn3)CC2)cc1 (stereo not drawn),inactive
14,CC1CN(C(=O)c2cccc(NS(=O)(=O)c3ccc(Br)cc3)c2)CC(C)O1 (stereo not drawn),inactive
15,FC(F)(F)c1cc(-c2ccco2)nc(NCc2ccc(Cl)cc2)n1,28.2 µM (active)
16,CCOCCCNc1c(CC)c(C)c(C#N)c2nc3ccccc3n12,inactive
17,CCCc1ccc(S(=O)(=O)N2CCN(C(=O)c3cc(C)on3)CC2)cc1,inactive
18,CCCCNC(=O)c1ccc(-n2c(=S)[nH]c3ccccc3c2=O)cc1,inactive
19,CC1(C(=O)NS(=O)(=O)c2ccccc2)CCN1C(=O)c1ccccc1 (stereo not drawn),inactive
20,CN(Cc1ccccc1)C(=O)c1cc2c(=O)n(C)c3ccccc3c2s1,inactive
21,CCOc1ccc2[nH]c(=S)sc2c1,inactive
22,CCOc1cc(-c2cc(-c3ccc(OC)cc3)nc(N)c2C#N)ccc1O,inactive
23,CCOc1cc2[nH]c(=S)n(Cc3ccc(C(=O)NCCOC)cc3)c(=O)c2cc1OCC,inactive
